# In the library only some 1.4% were active in any assay of this set; here they are far more common.
# RE007 growth inh: less growth of the S. pombe RE007 Vpr strain | S. pombe RE007 Vpr strain, BacTiter-Glo ATP luminescence, 24 h | 360,000 tested, 0.21% active | AID 651644 | Potency, µM (titrated, usually from 92.2 µM), for the others: top-dose activity change, negative = less growth, hits mostly inhibitors; active = well fitted falling curve with a large enough effect; inconclusive = small, poorly fitted or top-dose-only effect; inactive = no such curve, though single readings can be large or run the other way; note: nearly all actives have a fitted effect of over 50% in size
#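 Fission yeast RE007 carrying one integrated HIV-1 vpr copy, seeded at OD 0.01 in PMG+AL medium with 23 nL pinned compound. Grown 24 h at 30 degrees; viability read by BacTiter-Glo luminescence after 5 min.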
# Tb PYK inh: inhibitors of Trypanosoma brucei pyruvate kinase; Q57TT1; TbPYK enzyme, Kinase-Glo Plus ATP luminescence, 45 min; Potency, µM (titrated, usually from 76.8 µM), for inactives: at the highest dose activity, negative = inhibition, most hits filed as inhibitors; 410,000 tested, 0.12% active; AID 624173; note: nearly all actives have a fitted effect of over 50% in size
#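 Screened from lowest to highest concentration, compounds were pinned into TbPYK/substrate mixtures, and ADP (130 uM final) was added. Plates sat at room temperature for 45 min prior to Kinase-Glo Plus detection by luminescence.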
# Giardia FBPA inh-1: Giardia lamblia aldolase inhibition; 290,000 tested, 0.71% active; purified Giardia FBPA; Potency, µM (highest dose often 59.6 µM), for the others: top-dose activity, negative = inhibition, most hits filed as inhibitors; note: nearly all actives have a fitted effect of over 55% in size
#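 40 nM FBPA preincubated 10 min at RT with compound (up to 57.5 uM final), then substrate plus GAPDH/TPI/NAD/arsenate coupling and diaphorase/resazurin added. Fluorescence read after 20 min at RT, 525/598 nm.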
# AmpC inh no detg: inhibitors of E. coli AmpC beta-lactamase without detergent | P00811 | AmpC nitrocefin hydrolysis, absorbance 480 nm, 0.0001% Triton | Potency, µM (series often up to 57.1 µM), for inactives: top-dose activity change, negative = inhibition, hits mostly inhibitors | 330,000 tested, 0.52% active | AID 485341;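 note: plate controls were no compound for no effect and no enzyme for full effect; nearly all actives have a fitted effect of over 20% in size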
# Target sequence (P00811 whole entry, looked up): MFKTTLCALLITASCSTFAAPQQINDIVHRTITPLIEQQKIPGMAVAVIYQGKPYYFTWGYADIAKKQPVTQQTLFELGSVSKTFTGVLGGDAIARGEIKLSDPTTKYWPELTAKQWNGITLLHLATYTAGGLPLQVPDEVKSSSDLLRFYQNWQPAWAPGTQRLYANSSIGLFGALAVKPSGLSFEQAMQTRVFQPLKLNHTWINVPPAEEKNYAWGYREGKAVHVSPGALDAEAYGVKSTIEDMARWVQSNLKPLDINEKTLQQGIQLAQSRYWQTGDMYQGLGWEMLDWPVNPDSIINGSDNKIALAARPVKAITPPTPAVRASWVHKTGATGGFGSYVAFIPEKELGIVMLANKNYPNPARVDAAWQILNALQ
#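 AmpC (5.3 nM in the dispensed reagent) in 20 mM phosphate pH 7.0 with 0.01% (detergent screen) or 0.0001% Triton X-100 was preincubated with compounds for 15 min at room temperature. Nitrocefin was then added from an 800 uM solution, and hydrolysis was followed at 480 nm.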
# LmPK inh: inhibitors of Leishmania mexicana pyruvate kinase; Potency, µM (series often up to 57.5 µM), for inactives: top-dose activity change, negative = inhibition, actives largely listed as inhibitors; 290,000 tested, 0.37% active; purified LmPK, Kinase-Glo ATP luminescence, 1 h; AID 1721; Q27686
#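 Screened at intermediate enzyme activity to detect both inhibitors and activators: LmPK at 0.1 nM, with a 0.5 nM enzyme column as activation reference. PEP 0.5 mM, ADP 0.1 mM; ATP detected by luminescence after 1 h.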
# AmpC inh detg: inhibitors of E. coli AmpC beta-lactamase with detergent; P00811; AmpC hydrolysis of nitrocefin, absorbance 480 nm, 0.01% Triton; Potency, µM (doses to about 114 µM), for inactives: at the top dose activity change, negative = inhibition, actives largely listed as inhibitors; 370,000 tested, 0.041% active;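 note: 0% = no-compound wells and -100% = no-enzyme wells; nearly all actives have a fitted effect of over 25% in size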
#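 20 mM phosphate pH 7.0 + 0.01% (detergent screen) or 0.0001% Triton X-100; 5.3 nM AmpC reagent; cpd preinc 15 min RT; nitrocefin (800 uM stock) to start; A480 q20 s × 4 min; Activity was normalised to no-enzyme and no-compound control wells.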
# Giardia growth: inhibitors of Giardia lamblia growth; shares compounds with Giardia FBPA inh-1; Giardia lamblia trophozoite growth inhibition; Potency, µM (titrated, usually from 57.5 µM), for the others: top-dose activity change, negative = inhibition, usual class: inhibitors; 1,500 tested, 5% active;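 note: trophozoites exposed to compound for 48 h at 37 °C; nearly all actives have a fitted effect of over 70% in size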
# Mammal cell tox: toxic to mammalian cells in Giardia aldolase counter-screen. shares compounds with Giardia FBPA inh-1. mammalian cell viability counter-screen, qHTS. Potency, µM (titrated, usually from 57.5 µM), for the others: at the top dose viability change, negative = toxicity, hits mostly inhibitors. 1,500 tested, 4% active. AID 2786;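 note: Chinese hamster ovary cells used as mammalian cytotoxicity surrogate; viability measured as cellular ATP by luminescence; compound exposure lasted 48 h before reading; nearly all actives have a fitted effect of over 60% in size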
# Giardia FBPA inh-2: confirmation of Giardia fructose-bisphosphate aldolase inhibitors; 1,500 tested, 5% active; shares compounds with Giardia FBPA inh-1; Potency, µM (series often up to 57.5 µM), without a hit: top-dose activity change, negative = inhibition, usual class: inhibitors; purified Giardia aldolase enzyme activity, qHTS; AID 2787; note: nearly all actives have a fitted effect of over 45% in size
# Rabbit aldolase: blocks rabbit muscle aldolase in Giardia aldolase selectivity test; shares compounds with Giardia FBPA inh-1; AID 2794; Rabbit muscle FBPA enzyme inhibition, selectivity counter-screen; 1,500 tested, 4% active; Potency, µM (doses to about 57.5 µM), without a hit: at the top dose activity, negative = inhibition, usual class: inhibitors; note: nearly all actives have a fitted effect of over 60% in size
# GAPDH counter: counter-screen for Giardia aldolase inhibitors: GAPDH coupling enzyme; shares compounds with Giardia FBPA inh-1; GAPDH coupling enzyme counterscreen, biochemical, qHTS; Potency, µM (titrated, usually from 57.5 µM), without a hit: top-dose activity change, negative = inhibition, most hits filed as inhibitors; 1,500 tested, 6% active; AID 2795; note: nearly all actives have a fitted effect of over 55% in size
# Starred values were filed as active, the others as inactive; u = inconclusive; x = no result given; [ ] = remark or other dose. Unless noted, calls come from the whole dose curve; as a rule, active = well fitted curve in the direction sought with a large enough effect; inconclusive = small, poorly fitted or top-dose-only effect, or another doubt; inactive = no such curve, though single readings can be large; an effect the other way counts as inactive or inconclusive. Unless noted, % is set by controls: 0 for no effect and ±100 for the full control effect; potency is the fitted concentration of half-maximal effect.
SMILES,RE007 growth inh,Tb PYK inh,Giardia FBPA inh-1,AmpC inh no detg,LmPK inh,AmpC inh detg,Giardia growth,Mammal cell tox,Giardia FBPA inh-2,Rabbit aldolase,GAPDH counter
S=c1[nH]nc(C2CCCCC2)n1/N=C/c1cccc(Br)c1,4.9%,-11.7%,12.7%,-32.1%,1.5%,u,x,x,x,x,x
N/C(=N\OCc1ccccc1)c1nonc1N,-0.1%,-5.2%,0.9%,17.9%,u,-5.1%,x,x,x,x,x
Cc1ccc(NC(=O)CN(C)CC(=O)Nc2cccc(F)c2)cc1S(=O)(=O)N1CCCCCC1,7.3%,2.0%,15.8µM*,20.2%,-10.1%,2.2%,-4.9%,-4.4%,1.3%,-3.9%,-2.9%
Cc1nc2c(C(=O)NCCC(C)C)cnn2c(C)c1Cc1c(F)cccc1Cl,x,1.6%,x,x,x,6.7%,x,x,x,x,x
C=CCNC(=S)/C(=C(\[O-])c1ccc(Cl)cc1)[n+]1ccccc1,-10.1%,-11.1%,12.6µM*,5.4%,1.6%,-4.8%,-21.1%,4.3%,-1.6%,6.9%,-1.8%
Cn1ncc(Br)c1C(=O)N/N=C/c1cccc(OC2CSC2)c1,-18.5%,-6.8%,u,1.8%,4.7%,11.5%,-0.9%[38.3 µM],-6.3%,31.6µM*,35.5µM*,35.5µM*
NC(=S)NN=C1C2CC3CC(C2)CC1C3,-9.1%,-14.8%,17.7µM*,-13.2%[11.4 µM],4.9%,u,11.0%,6.5%,-1.6%,14.7%,5.6%
CN(C)S(=O)(=O)c1ccc(C(=O)Nc2nnc(-c3cccs3)o2)cc1,-6.8%,2.6%,17.7µM*,-16.5%,2.9%,-7.3%,14.1µM*,-15.9%,-5.6%,-6.5%,-11.8%
NC1=NN=C(N2N=C(c3ccc(Br)cc3)CC2(O)C(F)(F)F)n2ncnc2C1 (stereo not drawn),5.8%,4.7%,u,-30.4%,-0.2%,-11.3%,14.3%[38.3 µM],-0.8%,3.3%,1.0%,-14.5%
CC(CC(C)(C)C)CP(=O)(O)CC(C)CC(C)(C)C (stereo not drawn),x,x,14.4%,x,x,x,x,x,x,x,x
COc1ccc(-c2ccnc3cc(C(=O)O)nn23)cc1,u,1.8%,17.7µM*,-9.5%,4.8%,-2.5%,47.1%,23.1%,4.4%,-0.4%,7.2%
Cc1cc(C(=O)O)ccc1N/C=C1\CCCC(C)C1=O (stereo not drawn),-8.0%,-6.6%,-6.1%,-7.9%,0.4%,-10.1%,x,x,x,x,x
CN(CC(=O)Nc1ccccc1Br)Cc1nc2ccccc2c(=O)[nH]1,11.9%,0.3%,20µM*,-8.7%,2.1%,-17.8%,-2.1%[10.4 µM],-15.6%,-0.3%,-6.9%,u
COc1cc(NC(=O)CCCc2nnc3n(CC(C)C)c(=O)c4sccc4n23)cc(OC)c1,x,-0.4%,x,x,x,11.7%,x,x,x,x,x
CCn1c(=O)c2cc(C(=O)NCCCN3CCN(c4ccc(F)cc4)CC3)sc2c2ccccc21,x,-5.0%,x,x,x,13.9%,x,x,x,x,x
